Screens as filed in PubChem.
Only some compounds are listed: those with a hit (about 2.4% of all), similar ones and a draw of the others.
FPRL1 binder – human FPRL1 ligands by binding competition, primary screen, cell-based, FPR counter-screen, flow cytometry. FPRL1-expressing cells, fluorescent ligand binding inhibition. inhibition, % (no concentration beside the values). N-formyl peptide receptor 2 (Homo sapiens), P25090. hit rate 0.3% among 24,000. AID 441, 2006;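 further: 0% = buffer alone and 100% = receptor blocker peptide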
Target sequence (P25090 whole entry, looked up): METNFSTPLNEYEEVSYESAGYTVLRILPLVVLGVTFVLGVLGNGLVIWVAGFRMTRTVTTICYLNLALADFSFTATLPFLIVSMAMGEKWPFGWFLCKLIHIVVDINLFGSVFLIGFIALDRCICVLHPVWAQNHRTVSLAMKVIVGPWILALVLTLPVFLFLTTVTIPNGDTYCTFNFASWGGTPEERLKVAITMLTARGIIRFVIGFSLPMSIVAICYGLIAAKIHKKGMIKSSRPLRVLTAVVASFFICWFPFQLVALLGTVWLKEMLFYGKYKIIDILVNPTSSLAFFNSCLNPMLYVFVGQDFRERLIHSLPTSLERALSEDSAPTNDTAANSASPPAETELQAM
Autofluor Jurkat – compound autofluorescence on Jurkat cells, primary screen, artefact control for VLA-4 allosteric ligand project, cell-based, flow cytometry. hit rate 0.61% among 24,000. hits give high values; 1 = vehicle-only cell background. fluorescence ratio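 (tested at 10 µM compound in the well)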. AID 576, 2007;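 active means fluorescence ratio above 2.44, which is 1 plus 3 SD of all ratios; inconclusive means signal too bright to measure linearly, ratio around 10 or more; inactive means fluorescence ratio below 2.44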;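 further: green fluorescence of cells measured with 488 nm excitation and 530 nm emission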
VLA-4 agonist – enhancers of LDV-FITC binding to VLA-4 integrin, primary screen, Jurkat cells, flow cytometry. Integrin alpha-4 (Homo sapiens), P13612. activation, % at 10 µM (by protocol). 24,000 tested, under 10 active. AID 528, 2006;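 active means fluorescent ligand binding to cells raised by more than 40% of the manganese-induced maximum; inconclusive means compound's own fluorescence above 85% of the ligand control signal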;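 further: 0% = ligand binding without compound and 100% = manganese-stimulated maximal binding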
FPR ligand – human FPR ligands by binding competition, primary screen, cell-based, FPRL1 counter-screen, flow cytometry. fMet-Leu-Phe receptor (Homo sapiens), P21462. FPR-expressing cells, fluorescent ligand binding. inhibition, % (concentration not given with the values). hit rate 0.74% among 24,000. AID 440, 2006;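 further: 0% = buffer wells and 100% = receptor blocker peptide wells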
VLA-4 antagonist – inhibitors of LDV-FITC binding to Mn2+-activated VLA-4, primary screen, Jurkat cells; inhibition, % at 10 µM (by protocol); LDV-FITC binding with Mn2+, flow cytometry; 100% = Mn2+-driven binding gain fully reversed; hit rate 0.2% among 24,000; Integrin alpha-4 (Homo sapiens), P13612;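 active means inhibition above 50%; inconclusive means compound itself fluorescent, judged against control cell fluorescence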;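 further: 0% = Mn2+ stimulated cells lacking compound and 100% = ligand binding without Mn2+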
LNCaP diff act – activators of LNCaP prostate cell differentiation, primary screen, flow cytometry side scatter. side scatter shift, % at 10 µM. 4 d. hit rate 0.56% among 24,000;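 active means side scatter shift above 30%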;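 further: androgen-responsive LNCaP prostate cancer cells in charcoal-stripped serum medium; percent of cells past a gate set so DMSO wells show 10% shift; higher shift means more granular cells and more differentiation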
Numbers without * were called inactive; ? = inconclusive; . = no result given. Unless noted, no stated cut-off is given here; in the data, active means inhibition above about 30%; inconclusive means no clear call, values can overlap the other calls; inactive means below that.

SMILES	FPRL1 binder	Autofluor Jurkat	VLA-4 agonist	FPR ligand	VLA-4 antagonist	LNCaP diff act
O=C1CCCC(O)=C1C(C#Cc1ccccc1)C1=C(O)CCCC1=O	4.1	1.18	-1.0	46.8*	3.0	13.0
COc1ccc(-c2cc(C(F)(F)F)nc(N3CCCCCC3)n2)cc1	13.1	1.07	2.0	4.0	-21.0	10.0
Cc1sc2c(c1C)CN(Cc1ccco1)CN2C(=O)c1ccccc1	1.3	1.17	?	3.4	?	8.0
CCCCOc1ccc(-c2nnn(CC(=O)Nc3ncc(CC(=O)OCC)s3)n2)cc1	-9.8	1	-34.5	-1.0	93.5*	9.0
COc1ccccc1C(=O)Nc1cc(-c2nn3c(C)nnc3s2)ccc1C	-2.6	1.15	3.0	-14.4	-4.0	17.0
CCOC(=O)C1CCN(C(=O)c2sc3nc(-c4ccccc4)cn3c2C)CC1	-6.7	2.78*	?	1.0	?	8.0
CC(C)n1c(=NC(=O)c2ccco2)c(C#N)cc2c(=O)n3ccccc3cc21	6.5	1.19	0.0	-4.4	7.0	5.0
O=C(COC(=O)c1cncc(Br)c1)NCCC1=CCCCC1	-7.5	1.05	5.0	-0.7	-5.0	6.0
COc1ccc(-c2cc(C(F)(F)F)nc(N3CCN(C)CC3)n2)cc1	8.9	1.02	-3.0	1.7	-6.0	43.0*
CCc1ccc(CNC(=O)CN2C(=O)COc3ccccc32)cc1	0.0	1.07	-3.0	-5.9	52.0*	.
CCCCCCNC(=O)CC(NS(=O)(=O)c1ccc(NC(C)=O)cc1)C(C)C (stereo not drawn)	1.3	1.04	3.0	7.8	4.0	3.0
COC(=O)c1ccc2c(=O)n(CCC3=CCCCC3)c(SCC(=O)N3CCCC3)nc2c1	2.9	0.96	2.0	9.9	-3.0	20.0
CCc1ccc(-c2nc(CN3CCC(C(=O)NCCN(CC)c4ccccc4)CC3)c(C)o2)cc1	14.6	1.06	?	-0.5	?	32.0*
Cc1ccc(CN2CCSc3ccc(C(=O)N4CCN(c5ncccn5)CC4)cc32)cc1	-15.5	1.09	-4.0	-0.5	5.0	44.0*
COC(=O)c1[nH]c(C)c(/C(O)=C2\C(=O)C(=O)N(CCN3CCOCC3)C2c2cccs2)c1C (stereo not drawn)	0.9	1.05	-4.0	54.2*	-18.0	5.0
COc1ccc(-c2cc(C(F)(F)F)nc(N3CCN(c4ccccc4)CC3)n2)cc1OC	16.5	0.98	5.0	68.4*	-7.0	7.0
COc1ccc(NC(=O)CSc2nc3c(c(=O)[nH]2)CCC3)cc1OC	-5.0	1	-6.0	7.6	-15.0	10.0
O=C1C(C23CC4CC(CC(C4)C2)C3)C(=O)N(c2ccccc2)N1c1ccccc1	1.0	1	-6.0	73.1*	41.0	.
O=C(C1CCN(S(=O)(=O)c2cccc3cccnc23)CC1)N1CCn2c1nc1ccccc12	-1.8	1.12	6.0	2.8	-15.0	6.0
CCOc1ccc(-n2c(=S)sc3c(=O)[nH]c(SCC(=O)NCc4ccco4)nc32)cc1	-3.9	1.06	7.0	1.1	-17.0	2.0
Cc1cc(C)nc(N2CCC(C(=O)Nc3ccc(Oc4ccccc4)cc3)CC2)n1	-4.1	0.99	1.5	-5.1	7.5	33.0*
CCc1ccc(-c2nc(CN3CCC(C(=O)N4CCN(c5ccccc5)CC4)CC3)c(C)o2)cc1	-10.8	1.16	?	4.8	?	35.0*
CCOC(=O)C1=C(C)N=C2SC(CC)C(=O)N2C1c1ccc(OC(C)=O)c(OCC)c1 (stereo not drawn)	2.2	1.03	-1.0	9.9	3.0	4.0
COc1ccc(-c2cc(C(F)(F)F)nc(N3CCCCC3)n2)cc1OC	33.2*	1.16	-5.0	9.6	15.0	12.0
CCC(Sc1nc2c(c(=O)[nH]1)CCC2)C(=O)Nc1cccc(OC)c1 (stereo not drawn)	-2.3	1.13	-10.0	62.1*	0.0	6.0
SMILES	FPRL1 binder	Autofluor Jurkat	VLA-4 agonist	FPR ligand	VLA-4 antagonist	LNCaP diff act
COc1cc2c(cc1OC)CN(S(C)(=O)=O)CC2	-8.2	1.02	-1.0	-4.9	-16.0	8.0
CC(NC(=O)CN1C(=O)COc2ccccc21)c1ccccc1 (stereo not drawn)	6.0	0.96	6.0	4.3	-1.0	6.0
CCc1ccc(-c2nc(CN3CCC(C(=O)N4CCN(c5ccccn5)CC4)CC3)c(C)o2)cc1	6.8	1.26	?	-0.5	?	3.0
c1ccc(N2CCN(c3nnc(Cc4cccnc4)c4ccccc34)CC2)nc1	-2.0	1.17	-4.0	1.1	2.0	30.0*
Cc1oc(-c2ccc(Cl)cc2)nc1CN1CCC(C(=O)NCCCN2CCOCC2)CC1	-4.2	0.95	3.0	4.5	16.0	63.0*
COCCNC(=O)CC(NS(=O)(=O)c1ccc(NC(C)=O)cc1)C(C)C (stereo not drawn)	-1.4	1.06	2.3	0.4	-2.7	31.0*
COc1ccccc1N1CCN(C(=O)c2sc3nc(-c4ccccc4)cn3c2C)CC1	-10.2	3.16*	?	-3.7	?	9.0
Cc1oc(-c2ccc(Cl)cc2)nc1CN1CCC(C(=O)N2CCN(c3ccccn3)CC2)CC1	-1.9	0.95	?	-1.1	?	43.0*
CCCCC1C(=O)N(c2ccccc2)N(c2ccccc2)C1=O	0.0	0.97	-43.3	50.2*	80.0*	4.0
COc1ccc(C)cc1NS(=O)(=O)c1cccc2nonc12	0.3	1.09	-1.0	0.2	17.0	4.0
CCN(CCNC(=O)C1CCN(Cc2nc(-c3ccc(Cl)cc3)oc2C)CC1)c1ccccc1	-1.8	1.6	?	4.4	?	66.0*
CCN(CCNC(=O)C1CCN(Cc2nc(-c3cccc(Cl)c3)oc2C)CC1)c1ccccc1	14.4	1.15	?	9.9	?	24.0
Nc1ccc(CN2CCN(c3ccc4ccccc4n3)CC2)cc1	3.3	1.07	4.0	-3.0	3.0	8.0
CC1Cc2nc(SCC(=O)Nc3ccc4c(c3)OCO4)n(-c3ccc(F)cc3)c(=O)c2S1 (stereo not drawn)	1.1	1.01	-18.0	-4.4	13.5	3.0
COc1ccc(Cl)cc1-n1c(=S)sc2c(=O)[nH]c(SCC(=O)NCC3CCCO3)nc21 (stereo not drawn)	-2.8	1.1	-3.0	44.2*	-10.0	3.0
CCCCCNC(=O)CCCCn1c(=O)[nH]c2cc(OCC)c(OCC)cc2c1=O	-11.1	1	-10.5	-2.4	77.7*	15.0
Cc1cccn2c(=O)c3cc(C#N)c(=NC(=O)c4ccncc4)n(Cc4ccco4)c3nc12	9.3	4.14*	?	9.5	?	8.0
Cc1oc(-c2cccc(Cl)c2)nc1CN1CCCC(C(=O)NCCCN2CCOCC2)C1 (stereo not drawn)	2.1	1.16	-1.0	1.8	9.0	26.0
